RORg inh – qHTS for inhibitors of ROR gamma transcriptional activity. Drosophila S2 Gal4-RORgamma UAS-luciferase reporter, 20 h. Potency, µM (top dose mostly 53.6 µM), for inactives: top-dose activity change, negative = inhibition, most hits filed as inhibitors. Nuclear receptor ROR-gamma (Mus musculus), P51450. 310,000 tested, 5.4% active; note: potency is the fitted concentration of half-maximal effect; nearly all actives have a fitted effect of over 60% in size
Target sequence (P51450 whole entry, looked up, the tested form may be a part): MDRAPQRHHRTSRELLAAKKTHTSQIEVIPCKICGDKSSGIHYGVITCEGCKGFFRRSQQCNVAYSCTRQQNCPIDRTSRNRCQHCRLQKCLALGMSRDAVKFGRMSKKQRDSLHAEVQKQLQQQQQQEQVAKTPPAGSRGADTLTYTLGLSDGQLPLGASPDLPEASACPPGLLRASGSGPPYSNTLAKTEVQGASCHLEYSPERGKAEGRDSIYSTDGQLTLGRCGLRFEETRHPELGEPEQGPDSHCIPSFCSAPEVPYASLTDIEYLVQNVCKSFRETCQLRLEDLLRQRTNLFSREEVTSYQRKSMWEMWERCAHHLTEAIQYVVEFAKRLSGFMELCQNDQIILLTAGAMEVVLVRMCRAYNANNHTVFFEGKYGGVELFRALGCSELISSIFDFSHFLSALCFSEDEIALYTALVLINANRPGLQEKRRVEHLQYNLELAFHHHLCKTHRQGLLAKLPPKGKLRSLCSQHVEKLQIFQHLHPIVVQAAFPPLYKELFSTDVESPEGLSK
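Drosophila S2 cells stably expressing Gal4-DBD/mouse RORγ fusion under metallothionein promoter plus UAS-luciferase; compound 1 h, then 700 uM CuSO4 induction for 20 h at ambient temperature; inhibition read as reduced luminescence.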
IL-1B inflam inh – qHTS for Inhibitors of Inflammasome Signaling: IL-1-beta AlphaLISA Primary Screen; THP-1 LPS/ATP IL-1B secretion, AlphaLISA, 16 h; hits give low values; activity change, % at 57.5 µM; 360,000 tested, 4.7% active; in the data active = activity change below about -50%; inconclusive = mostly about -30% to -49%
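Secreted IL-1B measured by AlphaLISA bead assay after 16 h compound exposure of THP-1 cells; compounds (final up to 57.5 uM) added 1 h before LPS (250 ng/mL) and ATP (1.25 mM) stimulation; lower signal means less secretion.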
DT40 TDP1 CPT – qHTS for Inhibitors of human tyrosyl-DNA phosphodiesterase 1 (TDP1): qHTS in cells in presence of CPT. chicken DT40 Tdp1-/-;hTDP1 cells + 20 nM CPT, ATP luminescence, 48 h. Potency, µM (titrated, usually from 46.2 µM), for the others: at the highest dose activity change, negative = growth inhibition, hits mostly inhibitors. 420,000 tested, 12% active; note: potency is the fitted concentration of half-maximal effect; nearly all actives have a fitted effect of over 55% in size
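Chicken DT40 Tdp1-/- cells complemented with human TDP1, 400 cells/well, exposed to compounds plus 20 nM camptothecin for at least 48 h at 37 C; viability read as ATP content by CellTiter-Glo luminescence.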
VP16 counter – VP16 counterscreen qHTS for inhibitors of ROR gamma transcriptional activity. Potency, µM (doses to about 53.6 µM), without a hit: at the highest dose activity, negative = inhibition, usual class: inhibitors. 310,000 tested, 3.5% active. Drosophila S2 Gal4-VP16 UAS-luciferase, luminescence, 20 h;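 note: Gal4-VP16 expression switched on by copper sulfate through the metallothionein promoter; potency is the fitted concentration of half-maximal effect; nearly all actives have a fitted effect of over 50% in size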
LDHA inh – qHTS assay for inhibitors of human lactate dehydrogenase. purified LDHA, NADH/diaphorase-resazurin fluorescence; hits give low values. activity change, % (values are at about 110 or 230 µM). 480,000 tested, 0.15% active. AID 1347041, 2019; in the data active = activity change below about -30%; inconclusive = mostly about -25% to -30%;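 note: plate controls were DMSO wells for no effect and wells without enzyme for full effect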
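Human LDH5 (2 nM) was incubated with 0.06 mM NADH and 0.2 mM pyruvate for 5 min at room temperature in Tris pH 7.4. Remaining NADH was coupled through diaphorase/resazurin, and resorufin fluorescence was read at 0 and 20 min.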
DT40 TDP1 no CPT – qHTS for Inhibitors of human tyrosyl-DNA phosphodiesterase 1 (TDP1): qHTS in cells in absence of CPT. Potency, µM (series often up to 46.2 µM), for inactives: at the highest dose activity change, negative = growth inhibition, most hits filed as inhibitors. 420,000 tested, 15% active. DT40 Tdp1-/- hTDP1 cells, no CPT, ATP luminescence, 48 h; note: potency is the fitted concentration of half-maximal effect; nearly all actives have a fitted effect of over 55% in size
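Cells were dispensed at 400 per well, compounds added by pin tool, plates incubated ≥48 hr at 37 °C, then CellTiter-Glo added for 30 min at room temperature before luminescence reading. Line: DT40 Tdp1-/- complemented with hTDP1; camptothecin omitted.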
Starred values were filed as active, the others as inactive; u = inconclusive; x = no result shown. In the library only some 18% were active in any assay of this set; here they are far more common. Unless noted, calls come from the whole dose curve; as a rule, active = well fitted curve in the direction sought with a large enough effect; inconclusive = small, poorly fitted or top-dose-only effect, or another doubt; inactive = no such curve, though single readings can be large; an effect the other way counts as inactive or inconclusive. Unless noted, % is set by controls: 0 for no effect and ±100 for the full control effect.

SMILES | RORg inh | IL-1B inflam inh | DT40 TDP1 CPT | VP16 counter | LDHA inh | DT40 TDP1 no CPT
O=C(NCc1nnc(SCc2ccc(C(F)(F)F)cc2)n1-c1ccccc1)C12CC3CC(CC(C3)C1)C2 | 14µM* | -30 | u | u | -2 | 13µM*
O=C(C[n+]1cccc(C(=O)Nc2ccccc2)c1)c1ccccc1 | x | -4 | u | x | 4 | 18µM*
CCOC(=O)C1(CCOC)CCN(C/C=C/c2ccccc2OC)CC1 | x | 0 | 10µM* | x | -1 | 10µM*
O=C(CN1C(=O)C2(OCCO2)c2cc(Br)ccc21)NO | x | -55* | 19% | x | 7 | -12%
CN(c1ccccc1)S(=O)(=O)c1cccc(NC(=O)CN2C(=O)NC3(CCCCC3)C2=O)c1 | x | -6 | -11% | x | -2 | -4%
O=C(CSc1nc(-c2cccs2)nc2ccccc12)NCc1ccco1 | x | x | x | x | 1 | x
CCn1nc(C(=O)OCC(=O)Nc2cc(C(F)(F)F)ccc2Cl)c2ccccc2c1=O | x | x | x | x | -2 | x
COc1ccccc1N(C)S(=O)(=O)c1ccc(C(=O)N(C)Cc2ccc(OC(F)F)cc2)cc1 | x | -25 | 26µM* | x | -5 | 23µM*
Cc1ccc(NC(=O)C2(C)CCN2C(=O)Cc2ccc(C(C)C)cc2)cc1 (stereo unspecified) | x | 32 | u | x | 3 | 23µM*
Cc1ccc(C2=[N+]([O-])C(C)(C)N(O)C2C)cc1 (stereo unspecified) | x | x | x | x | -3 | x
Cn1c(O)c(N=Nc2nc(-c3ccccc3)cs2)c2ccccc21 | 1.1µM* | -11 | u | u | -9 | u
O=C(CCn1cnc2sc3c(c2c1=O)CCCC3)NC1CCS(=O)(=O)C1 (stereo unspecified) | x | x | x | x | 2 | x
Cc1ccc(Cn2ccsc2=NC(=O)COC(=O)c2ccc(NC(=O)CC#N)cc2)cc1 | x | -9 | u | x | -4 | 16µM*
CCN(CC)CCCC(C)Nc1nccc2c(Cl)cccc12 (stereo unspecified) | x | u | 21µM* | x | 2 | u
O=c1c2ccccc2nc(/C=C/c2ccc([N+](=O)[O-])o2)n1CCCO | 8.9µM* | -111* | 0.58µM* | 7.1µM* | 0 | 1.2µM*
CCC1COCCS(=O)(=O)N1Cc1ccc(C)cc1 (stereo unspecified) | -10% | 10 | u | 3% | -1 | -5%
O=C(O)c1ccccc1Sc1c([N+](=O)[O-])cc(C(F)(F)F)cc1[N+](=O)[O-] | u | -67* | u | u | 2 | u
CCOC(=O)c1ccccc1NC(=O)NCc1c(-n2cccc2)sc2c1CCN(C)C2 | x | x | x | x | -17 | x
C=CCC1(CC=C)CCCN1C(=O)C1CCC(=O)N(CCc2ccc(OC)cc2)C1 (stereo unspecified) | u | -4 | 12µM* | -21% | 2 | 10µM*
Cc1ccc(N2NC3(CCCCC3)NC2=S)cc1 | x | x | x | x | 18 | x
CCN(CC(=O)Nc1ccc(OC)cc1)C(=O)c1cccc(S(=O)(=O)N2CCN(c3ccccc3)CC2)c1 | x | -30 | -5% | x | -1 | -16%
Cc1onc(-c2cccc(Cl)c2Cl)c1C(=O)O/N=C(\N)c1ccc([N+](=O)[O-])o1 | -5% | x | u | -5% | -5 | u
Nc1nccnc1C(=O)NCc1ccco1 | x | x | x | x | 1 | x
Cc1ccc(N2C(=O)C(Cl)=C(N3CCCCCC3)C2=O)c(C)c1 | 31% | u | u | -18% | -5 | 15µM*
CCOC(=O)c1ccc(S(=O)(=O)Nc2ccc(N3CCOCC3)cc2)cc1 | u | 1 | 21µM* | -4% | 8 | u
SMILES | RORg inh | IL-1B inflam inh | DT40 TDP1 CPT | VP16 counter | LDHA inh | DT40 TDP1 no CPT
CN(Cc1ccccc1)C(=O)c1ccc(NC(=O)Cc2ccc(NC(=O)C3CCN(C(=O)c4ccccc4)CC3)cc2)cc1 | x | 8 | u | x | -4 | u
O=C(C#Cc1cccc([N+](=O)[O-])c1)c1ccccc1 | 2.8µM* | x | x | 3.2µM* | x | x
O=C(C[C@@H]1C/C=C\CC[C@H](Cc2ccc(F)cc2)C(=O)OC[C@@H]2CCCN2C1=O)NCCO | x | 3 | u | x | 1 | u
Cc1ccc(Nc2c(-c3ccc(C)cc3)nc3c(C)cccn23)cc1 | x | x | 15µM* | x | 1 | u
Cc1cc2oc(=O)cc(CN(C)Cc3ccccc3)c2cc1C(C)C | 13% | -12 | u | 2% | 2 | u
Cc1ccc(-c2cc(C(=O)O)c3cc(C)cc(C)c3n2)cc1 | x | x | x | x | -1 | x
c1cc2c(cc1C1CCCN1Cc1nnnn1C1CC1)OCCO2 (stereo unspecified) | x | x | x | x | -7 | x
CC(C)C[C@@H](CN1CCCC1CN1C(=S)NC[C@@H]1Cc1ccc(O)cc1)N1C[C@H](Cc2ccccc2)N(CC2CCCCC2)C1=S (stereo partly specified) | x | -22 | u | x | -4 | u
NS(=O)(=O)c1ccc(CCNCC(O)COCc2ccc(Cl)cc2)cc1 (stereo unspecified) | x | x | x | x | 2 | x
Cc1nnc(NC(=O)C2(c3ccc(F)cc3)CCC2)s1 | x | x | x | x | 5 | x
COc1ccc(/C=N/Nc2nc(C)cc(-c3ccccc3)n2)c(OC)c1 | 10µM* | 23 | 13% | 11µM* | -13 | 21µM*
CC(=O)Oc1ccc(-c2nc3cc(Cl)ccc3o2)cc1 | x | x | x | x | 3 | x
COc1ccccc1C(=O)CC(=O)C(=O)Nc1cccc([N+](=O)[O-])c1C | 7.1µM* | -28 | 16µM* | 13µM* | 0 | 12µM*
O=C(/C=C/c1cccc(Cl)c1)c1ccc([N+](=O)[O-])o1 | x | -102* | 0.58µM* | x | 9 | 0.58µM*
CCNC(=S)N/N=C(/C)c1cccc(F)c1 | x | x | x | x | -1 | x
COc1ccc(C(=O)Nc2ccc(Cl)cc2C(=O)NCCN2CCOCC2)cc1 | 0% | -56* | -23% | -8% | -5 | -29%
COc1ccccc1OCCCn1c(C)c(C#N)c2ccccc21 | -1% | -11 | 21µM* | -25% | -8 | 26µM*
O=C(NCCCc1nc2ccccc2n1CCOc1ccccc1)C1CCCCC1 | x | x | -28% | x | -9 | -26%

Source: PubChem (National Center for Advancing Translational Sciences (NCATS))
